Here are results for six molecules from PubChem BioAssay.

Test [1] deals with Plasmodium falciparum Sir2 (PF13_0152, Sir2A). Nature of the test: pfSir2 binders on small-molecule microarrays, primary screen, biochemical, small-molecule microarray, 635 nm fluorescence (AID 1098).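 Further: score merges spot fluorescence intensity with its signal-to-noise ratio.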 The settings on record: small-molecule microarray binding, fluorescence 635 nm; higher = more signal.
Test [2] can be described thus: small-molecule microarray binders of probe aDKK1, primary screen, biochemical, biotinylated probe, 635/667 nm fluorescence (AID 1099).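 Further: score merges 667nm spot fluorescence with signal to noise across triplicate slides.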 The settings on record: higher = more signal.
A short description of test [3]: small-molecule microarray binders of probe aCHRDL2, primary screen, biochemical, biotinylated probe, 635/667 nm fluorescence (AID 1100). The settings on record: higher = more signal.
The nature of test [4]: splicing luciferase reporter signal modulators, primary screen, spliceosome inhibition project, cell-based, HEK293, splice +/- reporter (AID 1101).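 Further: HEK293 cells carrying a splicing-competent luciferase reporter gene; test concentration not given here.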 The settings on record: luminescence, 24 h, higher = more signal, called active from +8 up or from −8 down. For orientation: A reporter such as luciferase makes a cellular process visible.
Test [5] addresses Fibroblast growth factor 10 (Homo sapiens) (UniProt O15520). In words: FGF10 binders on small-molecule microarrays, primary screen, biochemical, small-molecule microarray, 635 nm fluorescence (AID 1102). The settings on record: FGF10 binding, fluorescence 635 nm, higher = more signal.
Test [6] deals with glycogen synthase kinase-3 (GSK3A per assay name; protocol says GSK3B). Nature of the test: GSK3 binders on small-molecule microarrays, primary screen, biochemical, small-molecule microarray, 635 nm fluorescence, GSK3A (AID 1103). Further: the record names both GSK3A and GSK3B. The settings on record: small-molecule microarray binding, fluorescence 635 nm; higher = more signal.
Test [7] has as its target Epidermal growth factor receptor (Homo sapiens) (UniProt P00533). In words: EGFR binders on small-molecule microarrays, primary screen, biochemical, small-molecule microarray, 635 nm fluorescence (AID 1104).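 Further: score merges 667 nm emission intensity with spot signal to noise over triplicate slides.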 The settings on record: EGFR binding, higher = more signal.
The target of test [8] is Follistatin-related protein 3 (Homo sapiens) (UniProt O95633). Nature of the test: FSTL3 binders on small-molecule microarrays, primary screen, biochemical, small-molecule microarray, 635 nm fluorescence (AID 1105).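 Further: score merges emission near 667 nm and signal to noise per printed spot across three slides.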 The settings on record: FSTL3 binding, higher = more signal.
For test [9], the target named is Dickkopf-related protein 1 (Homo sapiens) (UniProt O94907). Nature of the test: DKK1 binders on small-molecule microarrays, primary screen, biochemical, small-molecule microarray, 635 nm fluorescence scan (AID 1106).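 Further: score merges emission near 667 nm with signal to noise over three replicate slides.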 The settings on record: DKK1 binding, higher = more signal.
Test [10] has as its system Inhibin beta A chain (activin A). Nature of the test: INHBA (activin A) binders on microarrays, primary screen, biochemical, small-molecule microarray, 635 nm fluorescence scan (AID 1107).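 Further: mouse activin A protein probed at 4.33 µg/mL on printed slides; score merges bound-protein fluorescence near 667 nm with spot signal-to-noise.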 The settings on record: small-molecule microarray binding, higher = more signal.
For test [11], the system named is Human papillomavirus type 1a protein E7 (residues 44-93). In words: HPV1a E7 fragment binders on microarrays, primary screen, biochemical, small-molecule microarray, residues 44-93, 635 nm fluorescence (AID 1108).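 Further: E7 fragment applied at 1 µg/mL in TBST for 1 h at 4 C; score combines spot fluorescence with its signal to noise ratio.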 The settings on record: small-molecule microarray binding, fluorescence 635 nm; higher = more signal.
The nature of test [12]: modulators of HCV replicon luciferase signal, primary screen, HCV replication inhibitor project, Huh7 cells, luciferase reporter (AID 1109).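 Further: huh7 hepatoma cells harbouring a luciferase neomycin HCV replicon reporter; luciferase luminescence as measure of HCV replicon replication; test concentration not given here.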 The settings on record: 48 h, higher = more signal. A general note: In antiviral work, replicon cells carry a viral genome segment that copies itself.
Test [13] has as its target Left-right determination factor 2 (Homo sapiens) (UniProt O00292). In words: LEFTY2 binders on small-molecule microarrays, primary screen, biochemical, small-molecule microarray, 635 nm fluorescence scan (AID 1110). The settings on record: LEFTY2 binding, higher = more signal.
The target in test [14] is Calmodulin-1 (Homo sapiens) (UniProt P0DP23). In words: CALM1 binders on microarrays, EGTA buffer, profiling panel, biochemical, small-molecule microarray, Cy5-labelled CALM1 (AID 1111).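 Further: labelled calmodulin applied in Tris saline Tween buffer holding calcium plus EGTA and DTT.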 The settings on record: Cy5-CALM1 binding fluorescence, higher = more signal.
For test [15] the target is unchanged. In words: calcium-bound CALM1 binders on microarrays, profiling panel, artefact control for SMM control-protein annotation, biochemical, small-molecule microarray, Cy5-labelled CALM1, plus calcium (AID 1112).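 Further: score merges spot fluorescence with signal to noise from triplicate slides.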 The settings on record: Cy5-CALM1 binding fluorescence, higher = more signal.
Test [16] in a line: small-molecule microarray binders of probe aWnt5a, primary screen, biochemical, biotinylated probe, 635/667 nm fluorescence (AID 1113).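 Further: score merges 667 nm fluorescence intensity with signal-to-noise per printed feature.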 The settings on record: higher = more signal.
A short description of test [17]: small-molecule microarray binders of probe aShh, primary screen, biochemical, biotinylated probe, 635/667 nm fluorescence (AID 1114).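 Further: probe is biotin-labelled aShh protein from a stem cell growth factor screen; measures binding of labelled protein to compounds printed on the slide; score merges feature fluorescence at 667 nm with signal-to-noise.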 The settings on record: higher = more signal.
A short description of test [18]: small-molecule microarray binders of probe aNog, primary screen, biochemical, biotinylated probe, 635/667 nm fluorescence (AID 1115).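 Further: probe is biotinylated aNog protein used at 0.15 µg/mL for 1 h at 4 C; z-score combines 667 nm fluorescence of each spot with its signal to noise.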 The settings on record: higher = more signal.
Test [19] concerns the target Torsin-1A-interacting protein 1 (Homo sapiens) (UniProt Q5JTV8). In words: LAP1 binders from COS7 cell lysate, primary screen, small-molecule microarray, 635/667 nm fluorescence (AID 1116). The settings on record: COS7-hLAP1 lysate binding, 635 nm fluorescence, higher = more signal.
Test [20] has as its target Alpha-bungarotoxin (Bungarus multicinctus) (UniProt P60615). In words: alpha-bungarotoxin binders on microarray, profiling panel, artefact control for SMM control protein annotation, biochemical, small-molecule microarray, Alexa647 label, 635/667 nm fluorescence (AID 1117). The settings on record: alpha-BTX-A647 binding fluorescence, higher = more signal.

Values joined by “and” are separate entries in the source; they are usually repeats but may differ in a detail not shown here. Identical values can stand only once. Active and inactive are the calls of the source.

Sequence of Follistatin-related protein 3 (Homo sapiens) (O95633 whole entry, looked up): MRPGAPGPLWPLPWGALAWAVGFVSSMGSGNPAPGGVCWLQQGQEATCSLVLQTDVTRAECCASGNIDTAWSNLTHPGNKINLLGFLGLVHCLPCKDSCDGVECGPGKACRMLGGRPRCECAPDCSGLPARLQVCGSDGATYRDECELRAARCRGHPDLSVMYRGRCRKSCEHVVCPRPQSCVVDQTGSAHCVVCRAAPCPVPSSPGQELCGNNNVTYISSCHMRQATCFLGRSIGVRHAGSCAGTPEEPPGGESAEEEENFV
Sequence of Left-right determination factor 2 (Homo sapiens) (O00292 whole entry, looked up): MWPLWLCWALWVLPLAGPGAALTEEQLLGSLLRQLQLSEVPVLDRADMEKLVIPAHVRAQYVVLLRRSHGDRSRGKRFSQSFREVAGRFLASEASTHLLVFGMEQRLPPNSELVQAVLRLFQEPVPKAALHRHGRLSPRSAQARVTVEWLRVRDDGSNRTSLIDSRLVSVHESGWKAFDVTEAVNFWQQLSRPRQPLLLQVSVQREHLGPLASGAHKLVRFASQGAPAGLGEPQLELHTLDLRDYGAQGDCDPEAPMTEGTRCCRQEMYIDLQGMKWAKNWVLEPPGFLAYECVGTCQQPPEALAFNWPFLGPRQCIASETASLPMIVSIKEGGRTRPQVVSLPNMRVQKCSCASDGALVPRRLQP
Sequence of Torsin-1A-interacting protein 1 (Homo sapiens) (Q5JTV8 whole entry, looked up): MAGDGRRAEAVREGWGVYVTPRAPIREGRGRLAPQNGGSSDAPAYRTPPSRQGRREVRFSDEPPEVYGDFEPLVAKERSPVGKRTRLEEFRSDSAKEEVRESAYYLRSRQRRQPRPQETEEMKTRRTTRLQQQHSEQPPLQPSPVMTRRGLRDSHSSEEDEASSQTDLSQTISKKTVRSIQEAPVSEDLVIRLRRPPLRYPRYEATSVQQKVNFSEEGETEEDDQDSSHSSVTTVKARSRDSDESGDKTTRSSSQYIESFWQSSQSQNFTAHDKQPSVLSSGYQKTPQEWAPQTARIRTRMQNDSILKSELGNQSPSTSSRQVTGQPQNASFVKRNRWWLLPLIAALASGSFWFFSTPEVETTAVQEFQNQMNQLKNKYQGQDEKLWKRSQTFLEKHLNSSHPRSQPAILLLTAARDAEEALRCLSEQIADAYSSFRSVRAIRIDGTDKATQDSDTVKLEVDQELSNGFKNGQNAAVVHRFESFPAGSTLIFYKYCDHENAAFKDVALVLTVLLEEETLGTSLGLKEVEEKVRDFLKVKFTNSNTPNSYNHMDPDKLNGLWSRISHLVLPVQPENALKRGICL
Sequence of Epidermal growth factor receptor (Homo sapiens) (P00533 whole entry, looked up): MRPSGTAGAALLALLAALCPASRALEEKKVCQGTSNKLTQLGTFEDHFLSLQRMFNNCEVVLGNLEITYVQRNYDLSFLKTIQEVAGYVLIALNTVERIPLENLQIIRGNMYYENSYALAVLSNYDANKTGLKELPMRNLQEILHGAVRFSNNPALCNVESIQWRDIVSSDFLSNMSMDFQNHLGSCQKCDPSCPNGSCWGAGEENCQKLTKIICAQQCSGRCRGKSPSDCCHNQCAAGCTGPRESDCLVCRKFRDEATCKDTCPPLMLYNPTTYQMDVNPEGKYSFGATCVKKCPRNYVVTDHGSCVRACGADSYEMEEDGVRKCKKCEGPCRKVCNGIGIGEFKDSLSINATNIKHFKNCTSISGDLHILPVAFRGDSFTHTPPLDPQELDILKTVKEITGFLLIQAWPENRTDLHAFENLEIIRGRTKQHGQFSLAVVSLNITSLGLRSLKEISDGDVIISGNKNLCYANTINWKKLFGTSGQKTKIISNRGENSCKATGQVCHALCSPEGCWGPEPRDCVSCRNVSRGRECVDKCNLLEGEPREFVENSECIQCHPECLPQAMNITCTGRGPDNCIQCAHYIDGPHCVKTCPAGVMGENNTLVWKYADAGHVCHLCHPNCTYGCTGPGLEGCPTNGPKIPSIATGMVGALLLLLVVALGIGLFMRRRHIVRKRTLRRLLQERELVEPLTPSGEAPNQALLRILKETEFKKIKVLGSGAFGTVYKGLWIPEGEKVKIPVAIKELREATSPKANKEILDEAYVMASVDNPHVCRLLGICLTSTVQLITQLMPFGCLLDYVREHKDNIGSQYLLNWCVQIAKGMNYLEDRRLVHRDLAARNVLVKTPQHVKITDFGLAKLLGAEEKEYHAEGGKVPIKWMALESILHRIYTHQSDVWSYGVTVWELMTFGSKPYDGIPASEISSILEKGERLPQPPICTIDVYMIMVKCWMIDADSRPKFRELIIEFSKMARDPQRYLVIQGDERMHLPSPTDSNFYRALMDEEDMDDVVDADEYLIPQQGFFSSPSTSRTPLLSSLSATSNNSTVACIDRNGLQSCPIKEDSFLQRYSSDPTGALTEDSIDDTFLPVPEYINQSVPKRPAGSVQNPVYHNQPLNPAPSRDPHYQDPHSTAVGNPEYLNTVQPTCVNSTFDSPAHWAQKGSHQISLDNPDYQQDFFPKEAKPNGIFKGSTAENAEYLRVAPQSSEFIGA
Sequence of Dickkopf-related protein 1 (Homo sapiens) (O94907 whole entry, looked up): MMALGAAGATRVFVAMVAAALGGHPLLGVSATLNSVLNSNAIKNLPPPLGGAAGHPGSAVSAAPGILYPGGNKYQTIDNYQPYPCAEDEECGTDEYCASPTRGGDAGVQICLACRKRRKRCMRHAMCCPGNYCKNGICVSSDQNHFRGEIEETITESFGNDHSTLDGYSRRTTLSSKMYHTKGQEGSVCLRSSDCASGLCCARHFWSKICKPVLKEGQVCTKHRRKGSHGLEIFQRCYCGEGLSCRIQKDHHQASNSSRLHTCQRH
Sequence of Alpha-bungarotoxin (Bungarus multicinctus) (P60615 whole entry, looked up): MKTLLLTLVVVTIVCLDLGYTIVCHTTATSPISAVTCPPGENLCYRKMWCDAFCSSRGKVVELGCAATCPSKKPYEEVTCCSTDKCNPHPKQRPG
Sequence of Fibroblast growth factor 10 (Homo sapiens) (O15520 whole entry, looked up): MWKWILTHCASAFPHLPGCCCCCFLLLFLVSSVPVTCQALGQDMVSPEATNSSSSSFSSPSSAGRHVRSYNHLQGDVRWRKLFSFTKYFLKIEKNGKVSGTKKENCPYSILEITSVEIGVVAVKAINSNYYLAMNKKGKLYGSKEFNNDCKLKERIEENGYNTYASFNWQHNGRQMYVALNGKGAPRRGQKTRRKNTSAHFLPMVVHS

For the molecule `COC(=O)C1=C(C)N(Cc2ccccc2)C2=C(C(C)=O)[C@H](c3ccccc3)[C@@](O)(C(=O)OC)C(=O)N2[C@@H]1c1ccccc1`, the composite z-score in test [1] was 0.765 and -0.399; in [2], 0.156 and -0.547; in test [3] it was -0.535 and -0.652; in [5], 0.686 and 0.158; in test [6], 0.845 and -0.533; in [7] it was 0.365 and 0.197. The composite z-score was 0.796 and 0.145 in test [8]; 0.591 and -0.0346 in test [9]; 0.174 and 1.21 in [10]; 0.895 and -1.59 in [11]; 0.64 and -0.705 in test [13]; -0.271 and -0.503 in test [14]. The composite z-score in test [15] is 0.004 and -0.587; in [16], -0.0944 and 0.0102; in test [17], 0.151 and -0.0146; in [18] it was -0.205 and -0.342; in test [19], -0.0984 and -0.136; in [20], 0.538 and -0.436. Also, the z-score in test [4] is -0.694 (inactive) and -2.98 (inactive); in [12], -0.396 and 0.347.
Consider `C=CCN(Cc1ccccc1)C(=O)C1N(c2ccc(CCO)cc2)C(=O)C2C(C(=O)O)C3C=CC21O3` (stereo not given), for which the composite z-score in test [1] was 0.808 and 1.9; in test [2], 0.433 and -0.26; in test [3] it was 1.08 and 1.01; in test [5], -1.98 and -2.13; in test [6], -1.13 and -1; in [7], -1.69 and -2.44. Besides, the composite z-score is -3.03 and -1.19 in test [8]; -2.7 and -3.74 in test [9]; -3.78 and -3.04 in test [10]; -0.864 and -3.61 in [11]; -2.68 and -3.26 in [13]; -0.279 and -1.04 in test [14]. Besides, the composite z-score in test [15] was 0.428 and -0.184; in test [16] it was -0.195 and -0.0792; in test [17] it was 0.149 and -0.0035; in [18] it was -0.152 and 0.784; in [19] it was -0.958 and -1.58; in test [20], -1.48 and 0.899. The z-score in test [4] was -0.426 (inactive) and -0.139 (inactive); in test [12], 0.677 and 0.514.
With `C=CCN(C(=O)C1N(CCOCCO)C(=O)C2C(C(=O)O)C3C=CC21O3)c1ccc(OC)cc1` (stereo not given), the composite z-score is -0.703 and 0.492 in test [1]; 0.0448 and 0.214 in [2]; 0.787 and 1.07 in [3]; -1.53 and -1.43 in test [5]; -0.805 and -0.855 in [6]; -1.33 and -3.15 in test [7]. Further, the composite z-score in test [8] was -2.58 and -2.06; in test [9] it was -1.83 and -2.76; in test [10], -3.52 and -4.08; in test [11] it was -0.754 and -1.72; in test [13], -2.03 and -2.77; in test [14] it was -0.315 and -1.35. Further, the composite z-score in test [15] is 0.538 and -0.237; in test [16], -0.2 and -0.214; in test [17], -0.221 and -0.195; in test [18], 0.406 and 0.669; in test [19], 1.38 and -0.149; in test [20], -1.18 and -2.65. The z-score is 0.503 (inactive) and 0.116 (inactive) in [4]; 0.51 and -0.102 in test [12].
For `CC(CO)N1C(=O)[C@@H]2C3C(=O)OCCC=C[C@H]3OC23C=CCN(c2ccc(Cl)cc2)C(=O)[C@@H]13` (stereo not given in full), the composite z-score was 1.13 and 1.84 in test [1]; -0.0514 and 0.0818 in [2]; 0.574 and 0.715 in test [3]; -1.16 and 0.322 in test [5]; -1.61 and -0.251 in [6]; -0.911 and -0.867 in [7]. For the same molecule, the composite z-score in test [8] is -1.14 and -0.558; in test [9], -1.33 and -0.412; in test [10], 0.137 and 0.88; in test [11], -0.999 and 0.188; in [13] it was -0.905 and -1.03; in test [14], 0.136 and 0.0733. Moreover, the composite z-score in test [15] is 1.09 and -0.66; in test [16], -0.0346 and -0.152; in test [17] it was -0.19 and -0.0035; in test [18], 0.0473 and 0.61; in test [19], -0.236 and 1.7; in test [20] it was 0.0882 and -0.198. Further, the z-score in test [4] was 0.14 (inactive) and 0.899 (inactive); in [12], -0.229 and -0.964.
With `CCOC(=O)CCN1C(=O)[C@H]2[C@H]3[C@H](O)[C@H](O)CC(=NNC(=O)OCC)[C@@H]3CC[C@H]2C1=O`, the composite z-score was 0.238 in test [1]; -0.0567 in test [2]; -0.0213 in test [3]; 0.283 in test [5]; 0.0666 in test [6]; 0.209 in [7]. The composite z-score is 0.0654 in [8]; -0.0149 in test [9]; -0.772 in test [10]; 0.582 in test [11]; 0.354 in test [13]; 0.0089 in [14]. In addition, the composite z-score in test [15] is -1.05; in [16], 0.0511; in test [17] it was -0.273; in [18], 0.0234; in test [19], -0.0895; in test [20] it was 0.353. The z-score was 0.519 (inactive) in test [4] and 0.374 in test [12].
Consider `C[N+](C)(C)CCCCCCNC(=O)[C@H]1C[C@H]2C(=O)N[C@@H](CCCC[N+](C)(C)C)C(=O)N2[C@H]1c1cccc(OCCO)c1`, for which the composite z-score is 1.73 and 1.42 in test [1]; -0.0501 and 1.08 in test [2]; -0.148 and 0.62 in test [3]; 1.2 and 0.913 in test [5]; 0.898 and 0.613 in [6]; 0.111 and 0.558 in [7]. Also, the composite z-score in test [8] was 1.44 and 0.262; in test [9] it was 1.34 and 1.55; in test [10] it was 0.589 and 1.36; in test [11], 0.519 and 0.362; in test [13], 1.35 and 1.04; in [14], -0.742 and -0.31. Besides, the composite z-score in test [15] was -0.458 and 0.0972; in [16], -0.0981 and -0.0478; in test [17], -0.291 and -0.167; in [18] it was -0.0855 and 0.304; in test [19], 0.953 and 0.544; in test [20], 0.433 and -0.3. In addition, the z-score in test [4] was -0.159 (inactive) and 0.257 (inactive); in [12], 1.38 and 1.18.
